A short description of assay [1]: qHTS assay to identify small molecule antagonists of the glucocorticoid receptor (GR) signaling pathway - cell viability counter screen (AID 720693). Further: nearly all actives have a fitted effect of over 55% in size. For orientation: In qHTS, concentration-response curves come from the screen itself.
A short description of assay [2]: qHTS assay for identifying genotoxic compounds that show differential cytotoxicity against isogenic chicken DT40 cell lines with known DNA damage response pathways - wild type cell line (AID 743012). Further: nearly all actives have a fitted effect of over 60% in size. An outline of the steps:
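Wild type DT40, 300 cells/well, ~0.5 h settle at 37 C/5% CO2; compounds in DMSO added by pintool; 40 h at 37 C/5% CO2; CellTiter-Glo, 30 min RT; luminescence.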

Assay [3] is described as follows: qHTS assay for identifying genotoxic compounds that show differential cytotoxicity against isogenic chicken DT40 cell lines with known DNA damage response pathways - Rev3 mutant cell line (AID 743014). Further: nearly all actives have a fitted effect of over 55% in size.
Assay [4] can be described thus: qHTS assay for identifying genotoxic compounds that show differential cytotoxicity against isogenic chicken DT40 cell lines with known DNA damage response pathways - Rad54/Ku70 mutant cell line (AID 743015). Further: nearly all actives have a fitted effect of over 60% in size.
A short description of assay [5]: qHTS assay to identify small molecule antagonists of the androgen receptor (AR) signaling pathway - cell viability counter screen (AID 743033; further: nearly all actives have a fitted effect of over 45% in size).
A short description of assay [6]: qHTS assay to identify small molecule antagonists of the androgen receptor (AR) signaling pathway using the MDA cell line - cell viability counter screen (AID 743041; further: nearly all actives have a fitted effect of over 45% in size). An outline of the steps:
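MDA-kb2 AR-luc cells (MMTV-luciferase, AR/GR responsive) treated with compounds plus R1881 agonist for 16 h at 37C. CellTiter-Fluor added at 15.5 h; fluorescence read after 30 min in the same wells.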

Assay [7] is described as follows: qHTS assay to identify small molecule antagonists of the thyroid receptor (TR) signaling pathway - cell viability counter screen (AID 743064). Further: nearly all actives have a fitted effect of over 50% in size. An outline of the steps: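 Plate GH3.TRE-Luc cells; incubate 4 h at 37 °C; add compound, then T3 to 1 nM final; incubate 23.5 h; add CellTiter-Fluor; incubate 30 min at 37 °C, 5% CO2; read fluorescence.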
The nature of assay [8]: qHTS assay to identify small molecule antagonists of the thyroid receptor (TR) signaling pathway (AID 743065). Further: series mostly up to about 70 µM; nearly all actives have a fitted effect of over 55% in size. An outline of the steps: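 GH3.TRE-Luc rat pituitary cells (two TREs driving luciferase) were dosed with compound, then stimulated with 1 nM T3 (final) for 23.5 h at 37 C. ONE-Glo luminescence was the read-out, with CellTiter-Fluor fluorescence as the cytotoxicity counter-screen.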

Assay [9] concerns the target Estrogen receptor (Homo sapiens) (UniProt P03372). Put plainly: qHTS assay to identify small molecule antagonists of the estrogen receptor alpha (ER-alpha) signaling pathway (AID 743069; active means well fitted curve in the direction sought with a large enough effect in the signal ratio in the repeat runs, not every such curve was filed as active; the % refers to the signal ratio). An outline of the steps:
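HEK293 ER-alpha-UAS-bla GripTite cells, held overnight in 2% charcoal-stripped FBS, 5,000 cells/well, preincubated 4 h, then compound plus 17beta-estradiol for 18 h at 37C. Beta-lactamase read by LiveBLAzer B/G FRET substrate, 2 h at room temperature.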

Assay [10] shares this target. Briefly: qHTS assay to identify small molecule agonists of the estrogen receptor alpha (ER-alpha) signaling pathway (AID 743075; calls by dose curve).
Assay [11] shares this target. Put plainly: qHTS assay to identify small molecule agonists of the estrogen receptor alpha (ER-alpha) signaling pathway using the BG1 cell line (AID 743079). Further: nearly all actives have a fitted effect of over 20% in size. Further: potency means the concentration at half of the fitted maximal effect.
The nature of assay [12]: qHTS assay to identify small molecule antagonists of the estrogen receptor alpha (ER-alpha) signaling pathway using the BG1 cell line (AID 743080; calls by dose curve;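 further: BG1 cells stimulated with 17beta-estradiol alongside compound; series mostly up to about 70 µM; nearly all actives have a fitted effect of over 25% in size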). The gist of the method: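 BG1-Luc-4E2 cells (endogenous full-length ER-alpha, 4xERE luciferase) hormone-starved 5 days in charcoal-stripped FBS, plated 4,000/well for 24 h, then compound plus 17beta-estradiol for 21.5 h at 37 C; ONE-Glo luminescence read.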

The nature of assay [13]: qHTS assay to identify small molecule antagonists of the estrogen receptor alpha (ER-alpha) signaling pathway using the BG1 cell line - cell viability counter screen (AID 743081).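 Further: compound given together with 17beta-estradiol as the ER stimulus; series mostly up to about 70 µM; nearly all actives have a fitted effect of over 45% in size.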
Assay [14] addresses Aromatase (Homo sapiens) (UniProt P11511). Put plainly: qHTS assay to identify aromatase inhibitors (AID 743083). Further: series mostly up to about 70 µM; nearly all actives have a fitted effect of over 55% in size.
Assay [15] relates to thyroid hormone receptor (rat, GH3 cells). Put plainly: qHTS assay to identify small molecule agonists of the thyroid receptor (TR) signaling pathway (AID 743066; calls by dose curve).
Assay [16] is described as follows: qHTS assay to identify small molecule antagonists of the estrogen receptor alpha (ER-alpha) signaling pathway - cell viability counter screen (AID 743074; calls by dose curve;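 further: HEK293 cells carrying ER-alpha-UAS-bla reporter stimulated with 17beta-estradiol; nearly all actives have a fitted effect of over 45% in size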).

The structures appear in SMILES notation. Inconclusive results are not listed. A number with no mark means an inactive call. Calls of active or inactive are those of the source. Unless noted, the call rests on the fitted dose curve; in most records, active means well fitted curve in the direction sought with a large enough effect in the repeat runs; inconclusive means weak or mixed curves; inactive means no such curve, though single readings can be large; an effect the other way counts as inactive or inconclusive.

Chain of Estrogen receptor (Homo sapiens) (P03372 whole entry, looked up): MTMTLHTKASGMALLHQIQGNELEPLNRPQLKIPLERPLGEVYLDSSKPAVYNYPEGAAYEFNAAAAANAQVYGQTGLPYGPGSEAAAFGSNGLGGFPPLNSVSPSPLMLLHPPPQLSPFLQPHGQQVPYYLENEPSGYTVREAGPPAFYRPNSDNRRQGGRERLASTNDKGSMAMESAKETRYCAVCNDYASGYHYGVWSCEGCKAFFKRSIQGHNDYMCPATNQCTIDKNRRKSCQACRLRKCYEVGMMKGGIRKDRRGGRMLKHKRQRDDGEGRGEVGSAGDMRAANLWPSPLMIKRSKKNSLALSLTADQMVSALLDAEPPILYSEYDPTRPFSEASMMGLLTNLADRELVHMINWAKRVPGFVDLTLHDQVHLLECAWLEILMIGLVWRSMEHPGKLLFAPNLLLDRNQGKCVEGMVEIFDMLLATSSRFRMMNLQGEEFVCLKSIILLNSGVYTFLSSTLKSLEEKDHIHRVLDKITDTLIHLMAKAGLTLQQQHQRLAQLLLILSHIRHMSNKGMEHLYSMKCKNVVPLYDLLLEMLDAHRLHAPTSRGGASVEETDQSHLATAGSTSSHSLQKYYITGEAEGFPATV
Chain of Aromatase (Homo sapiens) (P11511 whole entry, looked up): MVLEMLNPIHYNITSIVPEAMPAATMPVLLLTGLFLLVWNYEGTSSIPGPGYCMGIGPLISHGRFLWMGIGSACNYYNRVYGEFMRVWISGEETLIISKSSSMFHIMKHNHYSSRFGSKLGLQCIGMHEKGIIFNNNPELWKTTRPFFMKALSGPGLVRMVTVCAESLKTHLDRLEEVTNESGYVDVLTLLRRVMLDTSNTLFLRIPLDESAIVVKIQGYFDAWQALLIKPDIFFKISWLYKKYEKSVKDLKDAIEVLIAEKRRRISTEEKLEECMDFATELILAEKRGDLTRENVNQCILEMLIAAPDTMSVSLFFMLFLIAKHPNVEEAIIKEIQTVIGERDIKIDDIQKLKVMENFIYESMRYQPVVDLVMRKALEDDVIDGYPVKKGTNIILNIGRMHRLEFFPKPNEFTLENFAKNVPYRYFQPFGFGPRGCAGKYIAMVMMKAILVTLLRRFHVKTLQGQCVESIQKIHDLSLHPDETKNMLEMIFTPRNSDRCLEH

Regarding `C=CC(=O)OCC1CCCO1` (stereo not given), the call in [1], in assay [5], in assay [9], in assay [12] and in assay [14] was inactive. Besides, the Potency result in assay [2], in assay [3], in assay [4], in [6], in assay [7] and in assay [8] was “inactive” in each case. Further, the Potency entry in [10], in assay [11] and in assay [13] was “inactive” in each case.

In the case of `COc1c2occc2c(OC)c2c(=O)cc(C)oc12`, the molecule was called inactive in assay [1], in assay [5], in assay [15] and in assay [14]. Moreover, the Potency result in assay [2], in [3], in assay [4], in [6], in assay [7] and in assay [8] was “inactive” in each case. Further, the Potency entry in assay [13] is “inactive”.

Regarding `CCCCCCCCCOC(=O)CCCCC(=O)OCCCCCCC`, the molecule was called inactive in assay [1], in [5], in assay [16] and in assay [14]. In addition, the Potency entry in assay [2], in assay [3], in [4], in [6], in [7] and in [13] was “inactive” throughout.

For `CCn1cc(C(=O)O)c(=O)c2cnc(N3CCCC3)nc21`, the call in [1], in [5], in [15] and in [16] was inactive. The Potency entry in [2], in assay [3], in [4], in [6], in assay [7] and in assay [8] was “inactive” each time. Moreover, in assay [13], the Potency entry was “inactive”.

Consider `CC(C)OC(=O)OCOP(=O)(CO[C@H](C)Cn1cnc2c(N)ncnc21)OCOC(=O)OC(C)C`, for which the molecule was classed as inactive in assay [1], in assay [5], in [15], in assay [9], in assay [16] and in assay [12]. The Potency entry in assay [2], in [3], in assay [4], in assay [6], in [7] and in assay [10] was “inactive” throughout. In addition, the Potency result in assay [11] and in assay [13] was “inactive” in each case.

`CO[Si](CCCn1c(=O)n(CCC[Si](OC)(OC)OC)c(=O)n(CCC[Si](OC)(OC)OC)c1=O)(OC)OC`: the molecule was called inactive in assay [1], in assay [5], in assay [15], in [16] and in [14]. The Potency entry in assay [2], in [3], in assay [6], in [7], in assay [8] and in [13] was “inactive” in each case.

Regarding `CC1(C)O[C@H]2CC(=O)OC[C@]23[C@H]2CC[C@@]4(C)[C@H](c5ccoc5)OC(=O)[C@H]5O[C@]54[C@]2(C)C(=O)C[C@@H]13`, the molecule was classed as inactive in assay [1], in [5], in [15], in [9], in assay [16] and in assay [14]. The Potency result in assay [2], in assay [4], in [6], in [7], in assay [8] and in assay [10] was “inactive” each time. In [11], the Potency is 13.3 µM (active).

As for `CC(C)(C)NC[C@H](O)COc1cccc2c1CCCC2=O`, the molecule was classed as inactive in [1], in assay [15], in assay [9], in [16], in [12] and in assay [14]. In addition, the Potency entry in assay [2], in assay [3], in [4], in assay [6], in [7] and in assay [8] was “inactive” each time. The Potency entry in [10], in assay [11] and in [13] was “inactive” in each case.

Consider `CC1OCCC1=O` (stereo not given), for which the molecule was classed as inactive in assay [1], in assay [5], in assay [15], in assay [9], in [16] and in assay [12]. The result in assay [14] was inactive. Moreover, the Potency result in assay [2], in assay [4], in assay [6], in assay [7], in assay [8] and in [10] was “inactive” each time. The Potency entry in assay [11] and in assay [13] was “inactive” in each case.

For the molecule `CCCCCC/C=C/C(=O)OC`, the call in assay [1], in assay [5], in assay [15], in assay [16] and in [14] was inactive. The Potency result in [2], in [3], in assay [6], in [7], in [8] and in assay [13] was “inactive” throughout.

In the case of `C=CCCCCCCCCC(=O)OCCCC`, the molecule was called inactive in assay [1], in assay [5], in assay [15], in assay [9], in assay [16] and in assay [12]. The molecule was classed as inactive in [14]. Moreover, the Potency entry in assay [2], in [4], in assay [6], in [7], in assay [8] and in assay [10] was “inactive” in each case. Besides, the Potency result in [11] and in assay [13] was “inactive” in each case.

In the case of `CC(=O)CCc1ccc(OC(C)=O)cc1`, the molecule was classed as inactive in assay [1], in [5], in [15], in [9], in assay [16] and in assay [12]. For the same molecule, the call in assay [14] was inactive. In addition, the Potency entry in [2], in assay [4], in assay [6], in [7], in [8] and in [10] was “inactive” throughout. In addition, the Potency entry in assay [11] and in assay [13] was “inactive” each time.

For the origin of these results see PubChem BioAssay (Tox21).
